Assay [1] in a line: qHTS assay to test for compound auto fluorescence at 535 nm (green) in HEK293 cells (AID 720680). Background: In qHTS, concentration-response curves come from the screen itself.
Assay [2] in a line: qHTS assay to test for compound auto fluorescence at 460 nm (blue) in HEK293 cell free culture (AID 720681). The method, boiled down:
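Test compounds were pinned into cell-free culture medium (DMEM with 10% FBS) and fluorescence was read directly at Ex/Em 405/460 nm. Signals were expressed as fluorescence equivalents of triamterene, with DMSO vehicle as control.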

Assay [3] in a line: qHTS assay to test for compound auto fluorescence at 535 nm (green) in HEK293 cell free culture (AID 720682). An outline of the steps:
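No cells present: wells hold DMEM supplemented with 10% FBS, into which compound or vehicle is pinned. Green emission is then recorded (485 nm excitation, 535 nm emission) and scaled to fluorescein.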

The nature of assay [4]: qHTS assay to test for compound auto fluorescence at 590 nm (red) in HEK293 cell free culture (AID 720683). The method, boiled down: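 Tox21 10K library compounds were pinned into cell-free DMEM with 10% FBS and fluorescence was read at excitation 540 nm. Activity is expressed as Rose Bengal sodium equivalency.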
Assay [5] can be described thus: qHTS assay to test for compound auto fluorescence at 590 nm (red) in HepG2 cell free culture (AID 720684). An outline of the steps: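 Red fluorescence (540 nm excitation, 590 nm emission) was measured after compound transfer into cell-free MEM supplemented with 10% FBS. Values are equivalencies against Rose Bengal sodium.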
A short description of assay [6]: qHTS assay to test for compound auto fluorescence at 460 nm (blue) in HepG2 cell free culture (AID 720685). The method, boiled down:
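Compound (23 nL) or DMSO pinned into cell-free MEM with 10% FBS; blue fluorescence read at 405/460 nm excitation/emission, expressed as auto-fluorescence equivalency to triamterene.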

A short description of assay [7]: qHTS assay to test for compound auto fluorescence at 535 nm (green) in HepG2 cell free culture (AID 720686).
The nature of assay [8]: qHTS assay to test for compound auto fluorescence at 460 nm (blue) in HepG2 cells (AID 720687). The method, boiled down:
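Cells (2,000/well in MEM with 10% FBS) attached overnight at 37 C, then were exposed to compound or DMSO for 1 hr at 37 C, 5% CO2. Fluorescence read at Ex/Em 405/460 nm, expressed as triamterene-equivalent signal.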

The target of assay [9] is Glucocorticoid receptor (Homo sapiens) (UniProt P04150). Nature of the assay: qHTS assay to identify small molecule antagonists of the glucocorticoid receptor (GR) signaling pathway (AID 720692; active means well fitted inhibition curve with a large enough effect in the signal ratio in the repeat runs, not every such curve was filed as active; the % refers to the signal ratio; further: potency means the concentration at half of the fitted maximal effect). The method, boiled down:
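Dexamethasone (5 nM final) stimulated a stably integrated GRE-beta-lactamase reporter in HeLa cells during 18 h co-incubation with compounds; signal was quantified as fluorescence intensity of B/G FRET substrate after 2 h.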

Assay [10] is described as follows: qHTS assay to identify small molecule antagonists of the glucocorticoid receptor (GR) signaling pathway - cell viability counter screen (AID 720693). Further: nearly all actives have a fitted effect of over 55% in size. Further: potency means the concentration at half of the fitted maximal effect.
A short description of assay [11]: qHTS assay for identifying genotoxic compounds that show differential cytotoxicity against isogenic chicken DT40 cell lines with known DNA damage response pathways - wild type cell line (AID 743012). Further: nearly all actives have a fitted effect of over 60% in size. Further: potency means the concentration at half of the fitted maximal effect. An outline of the steps: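 Using parental DT40 (300 cells/well), compounds delivered in DMSO incubate 40 h at 37 C/5% CO2. CellTiter-Glo reagent then stands 30 min at room temperature, and luminescence gives cell viability.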

Assay [12] can be described thus: qHTS assay for identifying genotoxic compounds that show differential cytotoxicity against isogenic chicken DT40 cell lines with known DNA damage response pathways - Rev3 mutant cell line (AID 743014). Further: nearly all actives have a fitted effect of over 55% in size. Further: potency means the concentration at half of the fitted maximal effect.
A short description of assay [13]: qHTS assay to identify small molecule antagonists of the androgen receptor (AR) signaling pathway - cell viability counter screen (AID 743033; further: nearly all actives have a fitted effect of over 45% in size; further: potency means the concentration at half of the fitted maximal effect).
The nature of assay [14]: qHTS assay to identify small molecule antagonists of the androgen receptor (AR) signaling pathway using the MDA cell line - cell viability counter screen (AID 743041; further: nearly all actives have a fitted effect of over 45% in size). An outline of the steps:
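MDA-kb2 AR-luc human breast carcinoma cells (MMTV-luciferase, AR/GR responsive) were treated with compounds plus R1881 agonist for 16 h at 37 °C. Viability was read as CellTiter-Fluor fluorescence in the same wells as the reporter assay.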

For assay [15], the target named is Glucocorticoid receptor (Homo sapiens) (UniProt P04150). Nature of the assay: qHTS assay to identify small molecule agonists of the glucocorticoid receptor (GR) signaling pathway (AID 720691; active means well fitted activation curve with a large enough effect in the signal ratio in the repeat runs, not every such curve was filed as active; the % refers to the signal ratio). An outline of the steps: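 Reporter read-out: fluorescence intensity following 2 h room-temperature LiveBLAzer B/G FRET substrate loading. Prior step: GR-bla HeLa cells held 4 h, then treated 18 h at 37 C.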

A short description of assay [16]: qHTS assay to identify small molecule antagonists of the thyroid receptor (TR) signaling pathway - cell viability counter screen (AID 743064). Further: nearly all actives have a fitted effect of over 50% in size. Further: potency means the concentration at half of the fitted maximal effect. The method, boiled down:
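Rat GH3 pituitary tumor cells stably expressing two TR response elements driving luciferase were plated, rested 4 h, then dosed with library compounds and T3 (1 nM final). After 23.5 h at 37 °C, CellTiter-Fluor was added for 30 min and fluorescence recorded.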

A short description of assay [17]: qHTS assay for identifying genotoxic compounds that show differential cytotoxicity against isogenic chicken DT40 cell lines with known DNA damage response pathways - Rad54/Ku70 mutant cell line (AID 743015). Further: nearly all actives have a fitted effect of over 60% in size. Further: potency means the concentration at half of the fitted maximal effect.

From PubChem BioAssay (Tox21) come the findings set out here.

The structures appear in SMILES notation. Several values for one entry are separate records, joined by “and”; a condition that tells them apart may be missing. Identical values can stand only once. Inconclusive results are not listed. More than one record can exist for a structure, and the calls need not agree. Activity calls are given as the source filed them. Unless noted, the call rests on the fitted dose curve; in most records, active means well fitted curve in the direction sought with a large enough effect in the repeat runs; inconclusive means weak or mixed curves; inactive means no such curve, though single readings can be large; an effect the other way counts as inactive or inconclusive.

Chain of Glucocorticoid receptor (Homo sapiens) (P04150 whole entry, looked up): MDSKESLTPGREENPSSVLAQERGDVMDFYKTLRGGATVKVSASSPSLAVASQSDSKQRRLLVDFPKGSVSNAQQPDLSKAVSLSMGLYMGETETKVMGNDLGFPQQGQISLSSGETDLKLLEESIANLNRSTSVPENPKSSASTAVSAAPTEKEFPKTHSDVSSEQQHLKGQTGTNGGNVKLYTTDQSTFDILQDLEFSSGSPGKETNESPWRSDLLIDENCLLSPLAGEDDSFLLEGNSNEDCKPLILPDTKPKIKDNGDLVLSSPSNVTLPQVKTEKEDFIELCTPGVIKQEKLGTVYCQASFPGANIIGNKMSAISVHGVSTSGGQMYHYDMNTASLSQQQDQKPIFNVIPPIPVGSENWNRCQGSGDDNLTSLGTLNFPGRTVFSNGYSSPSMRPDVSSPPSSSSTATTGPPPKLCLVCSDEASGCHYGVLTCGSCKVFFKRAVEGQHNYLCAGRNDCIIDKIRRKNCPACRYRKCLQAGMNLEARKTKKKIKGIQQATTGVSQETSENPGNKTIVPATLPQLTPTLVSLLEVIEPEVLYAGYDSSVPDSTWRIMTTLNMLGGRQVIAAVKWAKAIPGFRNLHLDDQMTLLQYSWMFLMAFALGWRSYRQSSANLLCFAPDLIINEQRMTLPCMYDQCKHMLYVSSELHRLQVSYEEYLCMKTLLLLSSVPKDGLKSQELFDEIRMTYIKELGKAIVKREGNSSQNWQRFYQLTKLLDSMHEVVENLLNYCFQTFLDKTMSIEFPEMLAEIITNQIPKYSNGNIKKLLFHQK

Take `C[C@]12CC[C@@H]3c4ccc(O)cc4CC[C@H]3[C@@H]1CC[C@@H]2O`: the Potency entry in assay [1], in [2], in assay [3], in [4], in assay [5] and in assay [6] was “inactive” in each case. In addition, the Potency entry in assay [7], in assay [8], in assay [13] and in assay [14] was “inactive” each time. For the same compound, the Potency in [9] is 4.25 µM (active) and 2.18 µM (active); in assay [10], 24.5 µM (active); in assay [11], 29.8 µM (active) and 61.1 µM (active); in assay [12], 23.7 µM (active) and 54.4 µM (active) and 54.5 µM (active).

Consider `CN1CCOCC1`, for which the Potency result in assay [1], in assay [2], in assay [3], in assay [4], in assay [5] and in [6] was “inactive” throughout. Further, the Potency entry in [7], in [8], in assay [15], in [9], in [10] and in assay [11] was “inactive” throughout. In addition, the Potency result in assay [12], in assay [13] and in assay [16] was “inactive” in each case.

`CC1(C)OC(=O)NC1=O`: the Potency result in assay [1], in [2], in [3], in [4], in assay [5] and in [6] was “inactive” throughout. Besides, the Potency entry in assay [7], in assay [8], in assay [15], in assay [9], in assay [10] and in assay [11] was “inactive” in each case. For the same compound, the Potency result in [12], in assay [17], in [14] and in [16] was “inactive” in each case.

Consider `C=CCOC(=O)C(=C)C`, for which the Potency result in assay [1], in assay [2], in [3], in assay [4], in [5] and in [6] was “inactive” throughout. Besides, the Potency result in [7], in assay [8], in assay [15], in assay [9], in assay [10] and in assay [11] was “inactive” in each case. For the same compound, the Potency entry in [12], in [17], in [14] and in assay [16] was “inactive” each time.

`C=C[Si](OCCOC)(OCCOC)OCCOC`: the Potency entry in assay [1], in assay [2], in assay [3], in [4], in assay [5] and in assay [6] was “inactive” throughout. The Potency result in assay [7], in assay [8], in assay [15], in assay [9] and in assay [10] was “inactive” each time. Moreover, the Potency in assay [11] was 43.3 µM (active); in [12], “inactive and 30.6 µM (active)”; in assay [17] it was “inactive and 30.6 µM (active)”.

Turning to `Nc1cc(Cl)c(N)c(Cl)c1`, the Potency entry in assay [1], in assay [2], in [3], in assay [4], in assay [5] and in assay [6] was “inactive” throughout. In addition, the Potency entry in assay [7], in [8], in [15], in assay [9], in assay [10] and in [14] was “inactive” in each case.

Turning to `CCCCCCCCCCCCCO`, the Potency result in [1], in assay [2], in [3], in assay [4], in assay [5] and in assay [6] was “inactive” each time. For the same compound, the Potency entry in assay [7], in [8], in assay [15], in [9], in [10] and in assay [11] was “inactive” throughout. For the same compound, the Potency result in [12], in assay [17], in assay [13] and in assay [14] was “inactive” in each case.

On to `Oc1ccc(C(c2ccc(O)cc2)C(Cl)(Cl)Cl)cc1`, for which the Potency entry in assay [1], in assay [2], in [3], in assay [4], in [5] and in assay [6] was “inactive” each time. Moreover, the Potency result in assay [7], in [8] and in [14] was “inactive” each time. Further, the Potency in [9] was 21.9 µM (active); in [11], 24.3 µM (active); in assay [12] it was 60.9 µM (active) and 48.6 µM (active); in assay [17], 60.9 µM (active) and 19.3 µM (active); in assay [13] it was 49 µM (active); in [16] it was 60.9 µM (active) and 61.1 µM (active).
